Laboratory results: paper PMC5540273 (PLoS ONE, 2017)

Tests used:
Settings in all cases: concentration: 1 μM, replicates: in singlicate; n = 1
NDR1 = system: T1, NDR1
T1 construct: gene STK38

NDR2 = system: NDR2
NEK10 = system: NEK10
NEK11 = system: NEK11
NEK1 = system: NEK1
NEK2 = system: NEK2
NEK3 = system: NEK3
NEK4 = system: NEK4
NEK5 = system: NEK5
NEK6 = system: NEK6
NEK7 = system: NEK7
NEK9 = system: NEK9
NIK = system: T2, NIK
T2 construct: gene MAP3K14

NIM1 = system: T3, NIM1
T3 construct: gene MGC42105

NLK = system: NLK
OSR1 = system: T4, OSR1
T4 construct: gene OXSR1

PAK1 = system: PAK1
PAK2 = system: PAK2
PAK3 = system: PAK3
PAK4 = system: PAK4
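Note: KINOMEscan kinase panel screen.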

| SMILES | %Inh (NDR1) [%] | %Inh (NDR2) [%] | %Inh (NEK10) [%] | %Inh (NEK11) [%] | %Inh (NEK1) [%] | %Inh (NEK2) [%] | %Inh (NEK3) [%] | %Inh (NEK4) [%] | %Inh (NEK5) [%] | %Inh (NEK6) [%] | %Inh (NEK7) [%] | %Inh (NEK9) [%] | %Inh (NIK) [%] | %Inh (NIM1) [%] | %Inh (NLK) [%] | %Inh (OSR1) [%] | %Inh (PAK1) [%] | %Inh (PAK2) [%] | %Inh (PAK3) [%] | %Inh (PAK4) [%] |
| --- | --- | --- | --- | --- | --- | --- | --- | --- | --- | --- | --- | --- | --- | --- | --- | --- | --- | --- | --- | --- |
| O=S(=O)(c1ccc(-c2ccnc3[nH]ccc23)cc1)N1CCCC1 [GSK846226] | 33 | 38 | 15 | 0 | 12 | 16 | 16 | 0 | 31 | 0 | 20 | 28 | 12 | 0 | 14 | 4 | 0 | 0 | 12 | 0 |
| Cc1ccccc1-n1cnc2c(N)ncnc21 [SKF-97510] | 0 | 20 | 0 | 0 | 11 | 0 | 0 | 0 | 9 | 0 | 12 | 0 | 0 | 0 | 15 | 0 | 15 | 11 | 25 | 0 |
| COc1cc2ncnc(Nc3ccc4nc(-c5ccccc5)[nH]c4c3)c2cc1OC.Cl [GW282450] | 17 | 0 | 14 | 2 | 0 | 0 | 0 | 4 | 29 | 0 | 0 | 22 | 23 | 18 | 38 | 11 | 9 | 9 | 0 | 0 |
| O=C(Nc1ccc2c(c1)OCO2)NC1CCN(c2ccnc(Nc3ccc(F)cc3)n2)C1 (stereo not shown) [GSK1379724] | 0 | 0 | 11 | 0 | 0 | 0 | 17 | 20 | 25 | 0 | 0 | 0 | 0 | 46 | 12 | 0 | 18 | 37 | 0 | 0 |
| O=c1cc(N2CCOCC2)nc2n(Cc3cccc(Cl)c3Cl)ccn12 [GSK2286295] | 12 | 0 | 0 | 0 | 0 | 4 | 1 | 6 | 4 | 0 | 0 | 27 | 32 | 0 | 28 | 14 | 22 | 11 | 0 | 0 |
| Cc1ccc(C(=O)Nc2ccc(Nc3ccnc4cc(-c5ccccn5)ccc34)cc2O)cc1.Cl [GW440146] | 6 | 0 | 0 | 2 | 0 | 0 | 0 | 14 | 0 | 0 | 0 | 52 | 11 | 15 | 22 | 1 | 12 | 15 | 14 | 0 |
| Fc1cc(Cl)ccc1Nc1ccnc2cc(I)ccc12 [GW551191] | 18 | 0 | 25 | 0 | 0 | 4 | 0 | 11 | 0 | 0 | 0 | 5 | 7 | 19 | 59 | 6 | 18 | 9 | 14 | 0 |
| Cc1cc(NCC(c2ccccc2)c2ccccc2)nc(NCc2ccc(C(F)(F)F)cc2)n1 [GW497681] | 10 | 16 | 0 | 0 | 0 | 0 | 0 | 0 | 0 | 0 | 0 | 0 | 7 | 22 | 0 | 3 | 0 | 2 | 0 | 0 |
| O=C(O)COc1ncnc2cc(-c3ccc4[nH]ncc4c3)sc12 | 24 | 0 | 48 | 1 | 0 | 0 | 87 | 10 | 25 | 22 | 5 | 0 | 0 | 26 | 0 | 34 | 5 | 3 | 3 | 0 |
| COC(=O)c1c(-c2ccccc2)c2cc(C(=O)O)ccc2c(=O)n1Cc1ccccc1 | 2 | 0 | 9 | 0 | 22 | 0 | 31 | 0 | 0 | 0 | 0 | 0 | 0 | 0 | 0 | 0 | 14 | 22 | 0 | 0 |
| Fc1cccc(COc2nnc(-c3ccc4c(c3)CCO4)o2)c1 | 0 | 4 | 0 | 0 | 10 | 0 | 12 | 0 | 0 | 0 | 19 | 3 | 0 | 0 | 6 | 0 | 27 | 55 | 16 | 15 |
